Screening data deposited in PubChem BioAssay by National Center for Advancing Translational Sciences (NCATS).
Sampled rows, rich in hits. Any-hit rate of the full collection: about 7.3%.
SMN2 splice up – SMN2 splice variant enhancement; HEK293 SMN2-luciferase splicing reporter, luminescence, 30-36 h; Potency, µM (doses to about 46.1 µM), without a hit: at the top dose activity change, positive = activation, hits mostly activators; 210,000 tested, 2.8% active; AID 1458; note: % of control where 0% means no effect; nearly all actives have a fitted effect of over 55% in size
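HEK293 cells carry an SMN2 minigene-luciferase reporter in which exon 7 inclusion puts luciferase in frame. Cells were seeded at 2000 cells/well, attached for 10-12 hours, then exposed to compounds for 30-36 hours at 37C before ONE-Glo luminescence.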
p53 reactivation – restores transcriptional activity of mutant p53; 320,000 tested, 0.063% active; AID 504706; H1299 p53-A138V BP100-luciferase reporter, luminescence, 24 h; Potency, µM (highest dose often 92.2 µM), inactives show at the top dose activity change, positive = activation, actives largely listed as activators; note: % of control where 0% means no effect; nearly all actives have a fitted effect of over 45% in size
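p53-null H1299 cells stably carrying temperature-sensitive p53-A138V and a BP100-luciferase reporter were pinned with compounds (4-point, 1:5 series) and held 24 hrs at 37 deg C. Luminescence was read 10 min after detection reagent.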
ELG1 genotoxic – genotoxicity induction in ELG1-luciferase HEK293T cells | 330,000 tested, 1.3% active | AID 504466 | Potency, µM (highest dose often 46 µM), for inactives: top-dose activity change, positive = activation, most hits filed as activators | HEK293T ELG1-luciferase reporter, luminescence, 16 h; note: % of control where 0% means no effect; nearly all actives have a fitted effect of over 60% in size
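Step 1: seed 2,000 HEK293T ELG1-luciferase cells per well. Step 2: add compound or DMSO, incubate 16 hr at 37 °C. Step 3: ONE-Glo, 30 min at room temperature, read luminescence.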
Rab9 prom act – Rab9 promoter activation. Huh7 Rab9 promoter-luciferase reporter, luminescence, 24 h. Potency, µM (titrated, usually from 9.22 µM), for the others: at the top dose activation, negative = inhibition, most hits filed as activators. 320,000 tested, 2.8% active; note: % of control where 0% means no effect; nearly all actives have a fitted effect of over 60% in size
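Steps: seed 1500 Huh7 Rab9-luc cells per well, rest 2 h at 37 °C; add compound in DMSO; incubate 24 h; add luciferase reagent, 10 min ambient; read luminescence.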
NPC1 prom act – activators of NPC1 promoter; Huh7 NPC1 promoter luciferase reporter, 24 h; Potency, µM (top dose mostly 9.22 µM), inactives show at the highest dose activation, actives largely listed as activators; 320,000 tested, 2.4% active; AID 485313; note: % of control where 0% means no effect; nearly all actives have a fitted effect of over 60% in size
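Luciferase expression driven by the NPC1 promoter was measured in stably transfected Huh7 cells after a 24 h compound incubation, using a luciferase reagent and a luminescence read.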
FLuc modulator – firefly luciferase modulation, counter-screen for miR-21 project; P08659; purified FLuc, Km substrates, luminescence inhibition; Potency, µM (series often up to 57.5 µM), without a hit: at the top dose activity change, negative = inhibition, usual class: inhibitors; 360,000 tested, 6.9% active; AID 588342;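 note: plate controls were vehicle for no effect and reference inhibitor for full effect; nearly all actives have a fitted effect of over 55% in size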
Target sequence (P08659 whole entry, looked up): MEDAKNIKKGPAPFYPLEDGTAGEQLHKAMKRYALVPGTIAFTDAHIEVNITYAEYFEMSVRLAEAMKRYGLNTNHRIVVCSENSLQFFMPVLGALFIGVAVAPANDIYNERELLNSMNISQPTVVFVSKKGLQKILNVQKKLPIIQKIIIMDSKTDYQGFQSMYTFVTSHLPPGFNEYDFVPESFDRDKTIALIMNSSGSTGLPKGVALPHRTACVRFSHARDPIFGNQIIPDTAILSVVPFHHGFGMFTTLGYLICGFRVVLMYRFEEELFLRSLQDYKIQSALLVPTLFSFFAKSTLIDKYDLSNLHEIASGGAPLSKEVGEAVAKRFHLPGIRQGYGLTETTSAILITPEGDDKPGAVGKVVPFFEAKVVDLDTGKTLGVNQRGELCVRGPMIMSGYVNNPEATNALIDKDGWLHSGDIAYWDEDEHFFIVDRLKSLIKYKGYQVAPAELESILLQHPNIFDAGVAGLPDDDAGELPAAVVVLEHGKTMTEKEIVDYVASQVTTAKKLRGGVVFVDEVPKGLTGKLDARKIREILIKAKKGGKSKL
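Purified P. pyralis luciferase, 10 nM final, with Km-level 10 uM D-luciferin and 10 uM ATP in 50 mM Tris acetate pH 7.5, 10 mM Mg acetate, 0.01% Tween-20, 0.05% BSA; 6-point qHTS titration about 60 µM downward; luminescence read.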
An asterisk follows results filed as active; ? = inconclusive; / = no result shown; [ ] = remark or other dose. Calls come from the whole dose curve; as a rule, active = well fitted curve in the direction sought with a large enough effect; inconclusive = small, poorly fitted or top-dose-only effect, or another doubt; inactive = no such curve, though single readings can be large; an effect the other way counts as inactive or inconclusive. Potency is the fitted concentration of half-maximal effect.

SMILES	SMN2 splice up	p53 reactivation	ELG1 genotoxic	Rab9 prom act	NPC1 prom act	FLuc modulator
COc1ccc(-c2cc(C(=O)NCCCN3CCCC3=O)c3ccccc3n2)cc1	/	-1.2%	-6.0%	-4.2%	-2.2%	12µM*
Cc1noc(C)c1COc1ccc(C(=O)Nc2ncccc2O)cc1	/	11.8%	?	14.1%	6.4%	-0.2%
CCOC(=O)C1=C(COC(=O)c2cccc(N(C)C)c2)NC(=O)NC1C (stereo not drawn)	/	18.0%	?	2.82µM*	?	23.9µM*
Cc1cnc(NC(=O)COc2ccccc2Cl)s1	0.794µM*	26.6%	?	0.251µM*	0.1µM*	0.269µM*
c1ccc(-c2cn(C[C@H]3CC[C@H](Cn4cc(-c5ccccn5)nn4)O3)nn2)nc1	/	10.0%	0.3%	-1.5%	3.1%	-1.6%
Cc1ccc2nc(C(F)(F)F)c(C#N)c(N)c2c1	14.1µM*	?	-36.0%	-6.2%	8.1%	-0.7%
Nc1cccc(C2=Nc3cccc4cccc(c34)N2)c1	-16.0%[1.84 µM]	0.2%	-1.4%	7.5%	0.1%	?
CCc1ccc2oc(C(=O)Nc3ccccc3C(=O)OC)cc(=O)c2c1	-7.7%	/	/	/	/	-2.1%
CC(/C=N/NC(=O)c1cnccn1)=C\c1ccco1	/	11.9%	?	?	?	12µM*
COc1cc(/C=C(\C#N)c2nc3ccccc3c(=O)[nH]2)cc(OC)c1OC	/	/	/	/	/	-5.9%
Cc1ccc(CCNC(=O)c2cc(-c3ccncc3)nc3ccccc23)cc1	/	2.3%	-9.7%	-7.0%	-0.4%	?
O=C(CSc1nnc2scc(-c3ccc(Cl)cc3)n12)Nc1ccc(F)cc1	-13.3%	/	/	/	/	0.4%
CS(=O)(=O)Nc1ccc(C2=NN(S(C)(=O)=O)C(c3ccccc3)C2)cc1 (stereo not drawn)	?	?	7.3%	17.6%	8.4%	-17.9%
COc1ccc(CC(=O)N2CCN(c3ccccn3)CC2)cc1OC	10.2%	3.4%	1.3%	-1.0%	-0.7%	3.2%
CCOC(=O)C1=C(COC(=O)c2cccc(Br)c2)NC(=O)NC1C (stereo not drawn)	/	4.1%	1.6%	-0.1%	9.2%	2.0%
COCCSc1nnc(NC(=O)C(C)(C)C)s1	/	4.5%	17.4%	?	?	15.1µM*
Fc1ccc(-c2noc(-c3ccc4c(c3)CCO4)n2)cc1	/	7.8%	?	0.398µM*	?	0.536µM*
COc1ccc2nc(/C=N/NC(=O)CCNC(=O)OC(C)(C)C)ccc2c1	/	?	7.9%	?	?	13.5µM*
O=C(Nc1nnc(C2CCCO2)s1)c1ccc(Br)cc1 (stereo not drawn)	26.8%	14.3%	?	?	3.55µM*	?
CCOC(=O)C1=C(COC(=O)/C=C/c2ccccc2Cl)NC(=O)NC1C (stereo not drawn)	/	-17.3%	?	27.0%	2.6%	26.9µM*
COc1ccc(CCNC(=O)CCc2c(C)c3cc4c(C)coc4c(C)c3oc2=O)cc1OC	-12.0%	/	/	/	/	-12.7%
CCCSc1nc2sc3c(c2c(=O)n1-c1ccccc1)CCC(C)C3 (stereo not drawn)	-1.5%	/	/	/	/	-2.4%
Cc1cccc(NC(=O)Nc2cnccn2)c1	11.9%	-1.2%	0.2%	-8.8%	0.2%	?
CC(C)c1ccc(NC(=O)c2cccc(Br)c2)cc1	14.1µM*	?	20.6µM*	0.708µM*	1.41µM*	3.01µM*
Cc1ccc(-c2cn3c(n2)sc2cc(C(=O)NCCC4=CCCCC4)ccc23)c(C)c1	/	/	/	/	/	-5.3%
SMILES	SMN2 splice up	p53 reactivation	ELG1 genotoxic	Rab9 prom act	NPC1 prom act	FLuc modulator
COc1cccc(NC(=O)COC(=O)c2c(C)nn(-c3ccccc3)c2C)c1	/	-2.8%	-3.2%	0.6%	-1.0%	21.3µM*
Cc1ccnc2nc(NC(=O)c3ccccc3Cl)nn12	15.8%	/	/	/	/	-11.4%
Cc1ccc(C2=NN(C(=O)CSc3nnnn3C)C(c3ccco3)C2)cc1 (stereo not drawn)	/	8.0%	-2.8%	-2.0%	-5.1%	-6.7%
CCc1ccc(C2CC(=O)c3c([nH]c(C(=O)OC4CCCC4)c3C)C2)cc1 (stereo not drawn)	-0.3%	/	/	/	/	-5.3%
CCCOc1ccc(C(=O)Nc2cccc(-c3nc4ccccc4[nH]3)c2)cc1	?	/	/	/	/	4.78µM*
Cc1ccc(C(=O)COC(=O)COc2ccccc2[N+](=O)[O-])s1	/	1.2%	0.2%	0.5%	-0.3%	-17.3%
Cc1cc(OCC(=O)Nc2cccc(S(=O)(=O)N3CCCC3)c2)ccc1Cl	/	-4.4%	-6.1%	-10.2%	0.9%	?
CS(=O)(=O)c1ccc2nc(NC(=O)CN3C(=O)NC4(CCCC4)C3=O)sc2c1	/	/	0.9%	5.5%	-2.6%	-14.0%
CC(=O)c1ccc(NC(=O)c2noc3c2CCCCC3)cc1	8.91µM*	?	2.91µM*	2µM*	1.12µM*	7.57µM*
O=C(Nc1ccc(Cl)cc1)c1ccc2ncsc2c1	/	12.9%	?	3.55µM*	2.82µM*	12µM*
CCc1cc2c(SC(C)C(=O)NC3CCCC3)ncnc2s1 (stereo not drawn)	/	-0.8%	-1.2%	/	/	/
CN(C)c1ccc(CNC(=O)C2CCN(S(=O)(=O)c3ccc4c(ccn4C)c3)CC2)cc1	/	/	/	/	/	-2.5%
Cc1cc(C(=O)CSC(C)c2nc3ccccc3c(=O)[nH]2)c(C)n1C (stereo not drawn)	-20.0%	4.4%	-0.6%	-5.6%	-14.8%	-0.6%
COc1ccc(OC)c2sc(NC(=O)c3cccc(N4C(=O)CCC4=O)c3)nc12	/	0.8%	14.1%	0.3%	-1.0%	2.2%
Cc1cccc(OCC(=O)Nc2ccc(OCc3cc(=O)n4cc(C)ccc4n3)cc2)c1	/	/	/	/	/	6.7%
CN(C)S(=O)(=O)c1ccc2c(c1)N(CC(=O)N1CCN(c3ccccc3F)CC1)CCS2	/	/	/	/	/	-7.2%
COc1cc(/C=N/Nc2nc(-c3ccc(S(=O)(=O)N(C)C)cc3)cs2)ccc1O	/	6.4%	-25.1%	-8.7%	-9.6%	3.38µM*
COc1ccc(NC(=S)NC(=O)/C=C/c2ccccc2)cc1	/	/	-0.4%	11.3%	0.5%	6.6%
C=CCc1c(C)nc2ccc(C(=O)OCC)cc2c1Cl	/	1.2%	2.2%	12.1%	0.0%	21.3µM*
Cn1cnnc1SCc1nc(N)nc(Nc2ccccc2)n1	5.2%	16.5%	?	?	?	?
Cc1cccc(OCc2nc(CC(=O)Nc3ccc(Cl)cc3)cs2)c1	/	/	/	/	/	-6.3%
